PfM18AAP inh = blocks P. falciparum M18 aspartyl aminopeptidase. recombinant PfM18AAP, H-Glu-NHMec fluorogenic cleavage. inhibition, % at 7.35 µM. 1.2% of 290,000 active. AID 1822;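 active means inhibition above the campaign mean inhibition over all tested compounds plus 3 SD, cut at about 28% in these data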;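 further: 0% = plate median of test compound wells and 100% = 2 mM ZnCl2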
A3G deaminase = APOBEC3G (human) deaminase inhibition. Q9HC16. recombinant A3G, ssDNA deamination FAM/TAMRA fluorescence. inhibition, % at 20 µM. 0.28% of 330,000 active. AID 493012;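 active means inhibition of at least 40% at 20 µM, with no more than 30% in the related APOBEC3A deaminase screen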;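 further: plate controls were DMSO wells with A3G for no effect and wells lacking A3G enzyme for full effect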
Target sequence (Q9HC16 whole entry, looked up): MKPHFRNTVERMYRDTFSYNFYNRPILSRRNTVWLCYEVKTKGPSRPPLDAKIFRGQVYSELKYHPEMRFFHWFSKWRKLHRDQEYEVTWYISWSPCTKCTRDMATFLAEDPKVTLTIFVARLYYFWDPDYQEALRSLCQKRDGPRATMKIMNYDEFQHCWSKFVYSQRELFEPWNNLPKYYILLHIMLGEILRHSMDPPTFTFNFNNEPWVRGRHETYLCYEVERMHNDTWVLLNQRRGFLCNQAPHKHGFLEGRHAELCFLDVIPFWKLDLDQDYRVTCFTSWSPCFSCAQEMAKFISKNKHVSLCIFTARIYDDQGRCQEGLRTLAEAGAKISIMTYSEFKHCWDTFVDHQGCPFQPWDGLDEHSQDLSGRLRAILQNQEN
NRP1-CendR mod = alters CendR peptide binding to human NRP-1; 0.85% of 360,000 active; inhibition, % at 25 µM; FAM-RPARPAR peptide binding to NRP-1, fluorescence polarization; O14786;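 active means inhibition or corrected inhibition above about 18%, plus a signal ratio from 0.5 to 1.5, limit read from the data, passing the limit was not always enough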
APOBEC3A inh = blocks human APOBEC3A ssDNA deamination | P31941 | inhibition, % at 20 µM | 0.41% of 330,000 active | recombinant A3A, FAM/TAMRA ssDNA deamination fluorescence | AID 493011;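 active means at least 40% inhibition at 20 µM here, with at most 30% in a related deaminase screen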;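 further: plate controls were A3A with DMSO for no effect and wells lacking A3A enzyme for full effect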
Target sequence (P31941 whole entry, looked up): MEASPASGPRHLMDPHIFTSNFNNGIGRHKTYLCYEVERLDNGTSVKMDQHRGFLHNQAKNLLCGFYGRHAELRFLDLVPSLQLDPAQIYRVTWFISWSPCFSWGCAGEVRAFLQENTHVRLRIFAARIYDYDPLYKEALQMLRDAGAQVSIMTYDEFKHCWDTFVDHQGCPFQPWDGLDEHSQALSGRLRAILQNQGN
CR mimetic SO = yeast age-related superoxide inhibition as caloric restriction mimetic. S. cerevisiae aged cells, superoxide DHE fluorescence; active compounds read low. superoxide response (% of plate mean), % at 10 µM. 0.18% of 330,000 active;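 active means superoxide response under a set limit, about three screen SD below normal, cut at about 65% in these data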;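 further: yeast aged for seven days with compound at 30 °C before DHE staining; 100% = average MFI of all compound-treated wells on the plate with controls excluded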
ALR inh = inhibitors of human sulfhydryl oxidase ALR. P55789. purified ALR, DTT oxidation, H2O2 HRP-luminol luminescence. inhibition, % (no concentration beside the values). 3.8% of 290,000 active;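 active means mean replicate inhibition above about 79%, with every replicate also reaching it, limit read from the data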
* = called active by the depositor; ? = inconclusive; / = no result given. Rows were chosen to be rich in hits. Some 5.2% of all compounds tested hit in one or more screens of this group.

SMILES	PfM18AAP inh	A3G deaminase	NRP1-CendR mod	APOBEC3A inh	CR mimetic SO	ALR inh
O=c1cc(CSc2n[nH]c(-c3ccncc3)n2)nc2sccn12	-2	15	24*	26	96	-24
O=C(O)[C@@H]1CCCN1C(=O)c1ccccc1N1C(=O)[C@@H]2Cc3c([nH]c4ccccc34)C(c3cccc(Cl)c3)N2C1=O (stereo partly drawn)	1	-6	-4	-1	93	97*
CCCCc1nc(Cl)c(C#N)c2c1CCC2	6	0	4	0	110	/
CC(=O)NC(c1cc(Cl)c2cccnc2c1O)C(C)C (stereo not drawn)	/	-9	6	-3	91	?
O=C(O)COc1ccccc1-c1nc(-c2ccccc2)c(-c2ccccc2)[nH]1	-3	1	-6	-1	105	98*
Cc1onc(-c2ccccc2)c1C(=O)NCCc1ccc(Cl)cc1	2	-10	19	-6	112	-5
C=CCN(CC=C)C(=O)C1CC(=O)N(c2ccc(Br)cc2)C1 (stereo not drawn)	9	-5	30*	-4	88	/
CC(C)(C)C(=O)O/N=C1\CCS(=O)(=O)c2sccc21	1	-9	1	-2	91	5
COc1ccc(-c2nn(CC(=O)N3CCCCC3)c(=O)c3ccccc23)cc1	-16	-9	/	-8	111	-2
COc1ccc(OC)c2c1sc(=NC(=O)C1COc3ccccc3O1)n2C (stereo not drawn)	-5	-6	-9	-3	96	-2
Cc1cc(/C=C\c2ccccc2)nc2ccccc12	-6	-7	2	1	99	-2
O=C1COc2ccc(C(=O)/C=C/c3ccccc3)cc2N1	9	-8	0	-4	96	97*
COc1ccc(CCNC(=O)C2COc3ccccc3O2)cc1OC (stereo not drawn)	/	/	7	/	/	/
Cn1nc([N+](=O)[O-])c(C(C#N)c2nc3ccccc3n2C)c(Cl)c1=O (stereo not drawn)	1	-4	28*	-1	110	100*
CCn1c(SCC(=O)c2ccccc2)nc2sc3c(c2c1=O)CCN(C)C3	5	1	-8	2	99	99*
CCN(c1ccc(NC(=O)COC(=O)/C=C/c2ccco2)cc1)C(C)C	/	-2	12	-2	109	99*
Cc1ccc(CN2CCN(c3ccccn3)CC2)s1	2	-7	-3	-5	93	-2
CCN(C[C@H]1N[C@@](CC)(C(=O)OC)[C@H]2C(=O)N(C)C(=O)[C@@H]12)S(=O)(=O)c1ccc(-c2ccccc2)cc1	/	-7	-4	-4	95	/
CN(Cc1ccccc1)C(=O)c1[nH]cnc1C(=O)NC1CCN(C(=O)OC(C)(C)C)CC1	/	2	2	0	83	2
Cc1ccc(/C(O)=C2/C(=O)C(=O)OC2c2ccc(Cl)cc2)cc1 (stereo not drawn)	4	-4	-66	-1	107	92*
CSc1ncccc1C(=O)N1CCCC(Nc2ccc(C)c(C)c2)C1 (stereo not drawn)	-3	-1	2	4	99	99*
CC1(C)Cc2c(c(-c3ccccc3)nc3[nH][nH]c(=O)c23)CO1	6	19	10	0	112	99*
Cc1ccc(NC(=O)CNC(=O)c2ccc(C)s2)nc1	/	-10	-7	-6	95	0
O=C(c1ccccc1F)N1CCN(C(=O)C(c2ccccc2)c2ccccc2)CC1	-5	-17	22*	-2	91	-21
COC(=O)[C@@]1(Cc2ccc(OC)cc2)[C@H]2c3cc(C(=O)N4CCCC4)n(CCN4CCOCC4)c3C[C@H]2CN1C(=O)c1ccccc1	/	/	23*	/	/	/
SMILES	PfM18AAP inh	A3G deaminase	NRP1-CendR mod	APOBEC3A inh	CR mimetic SO	ALR inh
COc1cc(CCC(=O)OCc2nnc(-c3ccccc3)o2)cc(OC)c1OC	1	-7	-3	-2	95	-23
CC(C)OC(=O)c1cccnc1N1CCN(c2ccc(F)cc2)CC1	-7	-1	9	-1	97	18
CCn1c(-c2ccc(F)cc2)n[nH]c1=S	4	34	-2	14	92	-1
COc1ccc(-c2ccc(C(C)=O)cc2)cc1[C@H]1[C@@H]2C=CCC[C@@]2(C)C(=O)N1Cc1ccccc1	/	-5	-15	3	106	/
COc1ccc(/C=N/NC(=O)c2ccc(C)nc2)cc1O	5	-2	0	-8	109	97*
COc1cc(-c2c(C#N)c(N)nc3c2CCCC3)ccc1O	2	-5	-1	-1	100	22
O=C(Nc1ncccn1)c1ccc(C(F)(F)F)cc1	-5	-1	14	1	105	97*
O=C(c1cccc(C(F)(F)F)c1)N1CCC(=O)N(C(CO)Cc2ccccc2)CC1 (stereo not drawn)	/	-8	7	1	96	1
CC(NC(=O)c1cccc(N(C)C)c1)c1ccc(-n2ccnc2)cc1 (stereo not drawn)	0	-3	-2	-4	111	98*
S=c1[nH]nc(Cc2cccs2)n1-c1cccc2ccccc12	26	0	-12	-4	96	-3
CC(C)c1c(C#N)c(N)nc(SCC(=O)c2cc3ccccc3oc2=O)c1C#N	3	-1	-14	2	93	-10
CCOc1cc(/C=N/NC(=O)C(N)=O)cc(Br)c1O	3	-1	4	1	93	91*
Cc1ccc(-c2nc(NCc3ccco3)n(C(=O)c3ccco3)n2)cc1	-6	-8	-2	2	89	/
CCCCCN1C2=NCCN2c2ccccc21	-1	-4	9	-3	106	96*
COc1ccc2nc(NC(=O)c3cc(S(=O)(=O)N4CCOCC4)ccc3C)sc2c1	-5	-2	26*	7	105	-8
C/C(=N\NC(=O)CCCNc1ccc(C)cc1)c1ccccn1	-1	-1	-10	0	92	98*
CN(C(=O)c1sc2nc(N3CCOCC3)c3c(c2c1N)CCCC3)c1ccccc1	10	-12	7	-5	104	-27
O=C1C(Cl)=C(N2CCOCC2)C(=O)N1c1ccc(Br)cc1	20	-2	-12	-5	98	5
O=C(CCN1CCC(c2ccccc2)C1)c1ccccc1 (stereo not drawn)	3	-3	-3	-1	101	10
CCN1C(=O)/C(=C2/C=Cc3cc(C)ccc3N2CC)N(C)C1=S	3	5	2	6	84	57
COc1ccc(Oc2nc3ccccc3n3cccc23)cc1	-6	-6	-3	-1	110	/
Cc1ccc(CCNC(=O)CS(=O)Cc2nc(-c3ccccc3Cl)oc2C)cc1 (stereo not drawn)	-10	0	6	-1	123	99*
OC(CN1CCN(C(c2ccccc2)c2ccccc2)CC1)c1ccc(Br)cc1 (stereo not drawn)	1	-7	11	-3	97	/
O=C1N/C(=N\N=C\c2ccco2)SC1Cc1ccccc1[N+](=O)[O-] (stereo not drawn)	15	1	3	3	96	65
Cc1cc(=O)[nH]c(N/N=C/c2ccc(N(C)C)cc2)n1	8	-4	-4	-3	96	99*
O=C(NCC1CCCO1)C(=O)N/N=C/c1ccccc1C(=O)O (stereo not drawn)	-9	-5	7	2	95	-12
COc1ccc(CN(C(=O)c2snc(C(N)=O)c2N)C(C)C(=O)NCc2ccc(F)cc2)cc1 (stereo not drawn)	3	-8	6	-3	97	1
